Here are results for 36 compounds from PubChem BioAssay.

This assay can be described thus: modulators of HCV replicon luciferase signal, primary screen, HCV replication inhibitor project, Huh7 cells, luciferase reporter (AID 1109).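 Note: huh7 hepatoma cells harbouring a luciferase neomycin HCV replicon reporter; luciferase luminescence as measure of HCV replicon replication; test concentration not given here.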 The settings on record: 48 h, higher = more signal. (A replicon is a self-replicating genome or part of one, used to study replication in cells.)
On to `Oc1ccc2cc[n+](Cc3cccc(OC(F)(F)F)c3)cc2c1`, for which the z-score is -0.114.

The compound `CC1CC/C=C\[C@H]2OC34C=CCN(CCN5CCOCC5)C(=O)[C@H]3N(CCCCCO)C(=O)[C@@H]4C2C(=O)O1` (stereo partly specified) had a z-score of 0.824. The value for `C=C(C(=O)CC[C@@H](OC(=O)c1cccnc1)c1ccc(CO)o1)C(C)C` was -1.24; that for `C=CCC(OC(C)=O)[C@@H]1[C@@H](N(Cc2cc3ccccc3o2)C(=O)c2cccc3ccccc23)c2cc(OCCCO)ccc2N1C(=O)Cc1ccc(OC)cc1` (stereo partly specified) was -0.431.

`C=CCN1C(=O)[C@]2(COC(c3ccc(OCCCO)cc3)=N2)Cc2ccccc21`: the z-score was -0.347.

As to `O=C(NCc1ccccc1)[C@@H]1c2ccccc2C(=O)N(C2CCCCC2)[C@H]1c1ccc(CO)cc1`, the z-score was -0.166. Turning to `[N-]=[N+]=NCc1ccccc1C[C@@]1(C(=O)NCc2ccccc2)N=C(c2ccc(OCCCO)cc2)O[C@@H]1c1ccccc1CN=[N+]=[N-]`, the z-score is -2.52.

For `CCOC(=O)C=Cc1cccc(OC)c1O`, the z-score was 1.61. `CN(C)CCCC[C@@H]1NC(=O)[C@H]2C[C@@H](C(=O)NCCCCCNC(=O)CS)[C@@H](c3ccc(O)cc3)N2C1=O` came in with a z-score of 0.579. As to `COC(=O)[C@@]1(Cc2ccccc2)[C@H]2c3cc(C(=O)N(C)C)n(Cc4cc(F)c(F)c(F)c4)c3C[C@H]2CN1C(=O)c1ccccc1`, the z-score is -1.87.

For `C=C(C)[C@@H]1CC=C(C(O)C2C=CC3C(=O)N(Cc4ccccc4)C(=O)C3N2n2cnnc2)CC1` (stereo partly specified), the z-score is -2.2. Take `O=C(NCCN1CCOCC1)[C@@H]1c2ccccc2C(=O)N(Cc2cc(F)cc(C(F)(F)F)c2)[C@H]1c1ccc(CO)cc1`: the z-score is -1.33.

With `O=C1O[C@H](c2ccccc2)[C@H](c2ccccc2)N2[C@H]1[C@@H](C(=O)NC[C@H](O)c1ccccc1)[C@]1(C(=O)Nc3ccc(C#CC4(O)CCCCCC4)cc31)[C@H]2c1ccccc1OCCO`, the z-score was -3.12. As to `C=C(/C(=C/C[C@@H](OC(=O)c1ccncc1)c1ccc(CO)o1)c1cc(C(=O)OC)ccc1OC)C(C)C`, the z-score is -2.03. Next, `COc1ccc([Si](C)(C)[C@@H]2[C@@H](CCO)O[C@]3(C(=O)N(Cc4ccccc4)c4ccc(N(C=O)c5ccccc5)cc43)[C@H]2C)cc1`: -4.14.

As to `CCCCCCC#C[Si](O[C@H](c1ccccc1)c1cn([C@H](C)c2ccccc2)nn1)(C(C)C)C(C)C`, the z-score is -1.57. The value for `[N-]=[N+]=NCc1ccccc1[C@@H]1OC(c2ccc(OCCCO)cc2)=N[C@]1(Cc1ccccc1)C(=O)O` was -0.297. The value for `CCCC[C@@H]1C[C@H]1[C@@H](NC(=O)c1ccccc1)c1ccc(-c2ccccc2)cc1` was -2.9. Turning to `Cc1ccc(S[C@]2(C(=O)NCCN3CCOCC3)CC(=O)N(C3CCCCC3)[C@@H]2c2ccc(CO)cc2)cc1`, the z-score was -1.82. Regarding `CC(C)NC(=O)[C@@]1(c2ccc([N+](=O)[O-])cc2)CC(=O)N(C(C)C)[C@@H]1c1ccc(CO)cc1`, the z-score is -0.176. The value for `C=CCN1Cc2ccccc2C[C@@]2(COC(c3ccc(OCCCO)cc3)=N2)C1=O` was -0.908; that for `COCCn1c(C(=O)N2CCCC2)cc2c1C[C@H]1CN(C(=O)c3ccccc3)[C@@](Cc3ccc(OC)cc3)(C(=O)OC)[C@@H]21` was -1.62; that for `C=C[C@@H](C)[C@@H](OC(=O)Nc1ccc(OC)cc1)c1ccc(O)c2ccccc12` was -1.84.

Regarding `COCCOC(=O)N1C(=O)[C@@]2(c3ccccc31)[C@H](C(=O)N1CCCCCCC1)[C@H]1C(=O)O[C@H](c3ccccc3)[C@H](c3ccccc3)N1[C@@H]2c1ccccc1OCCO`, the z-score was -1.78. Turning to `COCCn1c(C(=O)N(C)C)cc2c1C[C@H]1CN(C(=O)c3ccccc3)[C@@](Cc3ccc(F)cc3)(C(=O)OC)[C@@H]21`, the z-score was -0.285. Regarding `CC(C)N1C(=O)c2ccccc2[C@](C)(C(=O)NCCCN(C)C)[C@@H]1c1ccc(CO)cc1`, the z-score was -0.104. Next, `O=C1C2C=CC(C(O)c3ccc(-c4ccccc4)s3)N(Nc3ccccc3F)C2C(=O)N1c1ccccc1` (stereo unspecified): 1.78; `CN1C(=O)C2C(C1=O)C1C=C(c3ccc(CO)cc3)C2C(C2CC2)N1Cc1sc2ccccc2c1Cl` (stereo unspecified): -1.58. Take `CO[C@H]1O[C@H](CO)[C@@H](OC(=O)Nc2ccc3c(c2)OCO3)[C@H](OC(=O)Nc2ccc3c(c2)OCO3)[C@H]1OC(=O)Nc1ccc2c(c1)OCO2`: the z-score is -0.36. For the compound `C=CC[C@]1(C(=O)NCCN2CCOCC2)N=C(c2ccc(OCCCO)cc2)O[C@H]1c1ccccc1N=[N+]=[N-]`, the z-score is -0.44.

Take `C=CCNC(=O)[C@@H]1[C@H]2C(=O)O[C@H](c3ccccc3)[C@H](c3ccccc3)N2[C@H](c2ccccc2OCCO)[C@@]12C(=O)N(C(=O)OCCOC)c1ccc(C#CCC(C(=O)OC)C(=O)OC)cc12`: the z-score is -2.59. As to `CC(C)[C@H]1COC(=O)N1C(=O)[C@H]1[C@@H](c2ccccc2)N(c2ccccc2)O[C@@H]1C`, the z-score is -0.383. Consider `O=C1O[C@@H](c2ccccc2)[C@@H](c2ccccc2)N2[C@@H](c3ccc(O)cc3)[C@]3(C(=O)Nc4ccc(C#CCCO)cc43)[C@@H](C(=O)O)[C@H]12`, for which the z-score turned out to be 0.386. `Cc1ccc(S[C@]2(C(=O)NCCCN(C)C)CC(=O)N(C(C)C)[C@@H]2c2ccc(CO)cc2I)cc1`: the z-score is -2.53. On to `Cc1ccc(N2C(=O)c3ccccc3[C@](C)(C(=O)NCCN3CCOCC3)[C@@H]2c2ccc(CO)cc2)nc1`, for which the z-score came out at 0.548. On to `COC(=O)C(CC#Cc1ccc2c(c1)[C@]1(C(=O)N2)[C@H](C(=O)N2CCCCCCC2)[C@H]2C(=O)O[C@H](c3ccccc3)[C@H](c3ccccc3)N2[C@@H]1c1ccccc1OCCO)C(=O)OC`, for which the z-score is -1.88.
